Assay outcomes as filed in PubChem BioAssay.
Shown are actives, neighbours in structure and some others; about 1.4% of the full set was active somewhere.
CASP6 VEID inh: caspase-6 (human) enzyme inhibition; purified caspase-6, Z-VEID-R110 cleavage fluorescence; P55212; inhibition, % at 12.5 µM; actives 0.53% (n = 350,000); AID 686996;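 active = mean inhibition across replicates at least about 35%, with every replicate also reaching that limit, limit read from the data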;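 also: 0% = median of neutral control wells and 100% = no fluorescence left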
Target sequence (P55212 24-179 limits assumed): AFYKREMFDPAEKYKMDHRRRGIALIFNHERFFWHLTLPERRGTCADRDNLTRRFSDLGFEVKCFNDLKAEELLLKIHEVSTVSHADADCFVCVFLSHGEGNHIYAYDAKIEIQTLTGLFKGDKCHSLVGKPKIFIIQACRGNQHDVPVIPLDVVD
Target sequence (P55212 194-293 limits assumed): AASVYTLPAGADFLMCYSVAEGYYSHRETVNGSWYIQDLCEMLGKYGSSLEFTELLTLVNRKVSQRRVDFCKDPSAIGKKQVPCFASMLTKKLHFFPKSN
MBD2 inh: inhibitors of human MBD2 binding to methylated oligonucleotide; Q9UBB5; TR-FRET; inhibition, % at 4.4 µM; actives 0.31% (n = 370,000); in the data active = inhibition above about 13%
Target sequence (Q9UBB5 whole entry, looked up): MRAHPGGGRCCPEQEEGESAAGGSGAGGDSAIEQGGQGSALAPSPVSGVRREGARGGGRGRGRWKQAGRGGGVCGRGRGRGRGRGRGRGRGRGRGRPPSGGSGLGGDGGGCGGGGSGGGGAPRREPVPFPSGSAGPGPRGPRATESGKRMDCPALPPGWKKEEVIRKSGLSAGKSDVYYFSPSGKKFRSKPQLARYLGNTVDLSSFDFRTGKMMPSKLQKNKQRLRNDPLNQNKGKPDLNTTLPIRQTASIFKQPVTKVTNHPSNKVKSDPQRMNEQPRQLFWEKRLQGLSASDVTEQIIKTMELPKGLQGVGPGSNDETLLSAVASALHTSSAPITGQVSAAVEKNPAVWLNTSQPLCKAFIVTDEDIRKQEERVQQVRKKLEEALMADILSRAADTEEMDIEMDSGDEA
UHRF1 MBD2 ctr: blocks human UHRF1 binding to methylated DNA; Q96T88; UHRF1 binding to methylated oligo, TR-FRET; inhibition, % at 4.4 µM; actives 0.75% (n = 370,000); AID 687016; in the data active = inhibition above about 21%;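 also: UHRF1 SRA domain binding a hemimethylated CpG hairpin DNA probe; 0% = median of test compound wells and 100% = reference inhibitor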
LEDGF integ inh: blocks HIV-1 LEDGF/p75-dependent DNA integration. actives 0.64% (n = 370,000). TR-FRET IN-LEDGF/p75 DNA integration, Eu/Cy5. inhibition, % at 3.7 µM. AID 743269;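 active = inhibition above the screen-wide mean plus 3 SD, cut at about 13% in these data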;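 also: signal is the Cy5 over europium emission ratio at 671 and 618 nm; 0% = plate median of compound wells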
IN multimer up: counter-screen for LEDGF/p75 integration inhibitors: HIV-1 integrase multimerization activators. shares compounds with LEDGF integ inh. AID 1053131. actives 17% (n = 2,000). TR-FRET HIV-1 integrase multimerization, biochemical. activation, % at 7.7 µM; in the data active = activation above about 8.9%
TR-FRET interf: TR-FRET optical interference, LEDGF/p75 integration counter-screen; TR-FRET optical interference counterscreen, HIV-1 IN multimerization; 2,000 tested, under 10 active; shares compounds with LEDGF integ inh; inhibition, % at 7.7 µM; AID 1053135;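 active = inhibition above the mean over all tested compounds plus 3 SD, which no compound reached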;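 also: 0% = integrase with antibodies and DMSO and 100% = antibodies without integrase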
LEDGF integ conf: confirmation of HIV-1 LEDGF/p75-dependent integration inhibitors | actives 36% (n = 2,000) | shares compounds with LEDGF integ inh | inhibition, % at 3.7 µM | TR-FRET LEDGF/p75-dependent HIV-1 integration, biochemical | AID 1053136; in the data active = inhibition above about 14%
Numbers without * were called inactive; nt = no result shown.

SMILES	CASP6 VEID inh	MBD2 inh	UHRF1 MBD2 ctr	LEDGF integ inh	IN multimer up	TR-FRET interf	LEDGF integ conf
C[C@@H]1CN([C@H](C)CO)C(=O)c2cc(C#CC3CC3)cnc2O[C@H]1CN(C)C(=O)c1ccccc1	0.8	nt	nt	nt	nt	nt	nt
Cc1ccccc1/C=N/Nc1ccnc2cc(Cl)ccc12	-4.0	-3.2	-4.2	3.7	nt	nt	nt
O=C(COC(=O)c1ccc(S(=O)(=O)NCc2ccco2)cc1)Nc1ccccc1	2.4	1.4	-2.2	1.6	nt	nt	nt
c1cn2cc(-c3ccc(CN4CCOCC4)cc3)ccc2n1	-6.7	-3.9	-0.2	88.9*	1.2	-4.3	-1.4
O=C(C[C@H]1C=C[C@@H](NC(=O)Nc2cc(F)ccc2F)[C@H](CO)O1)NCc1ccncn1	2.5	nt	nt	nt	nt	nt	nt
CCCCc1cc(=O)oc2cc(C)c(CN3CCCC3)c(O)c12	nt	2.8	6.5	16.8*	-0.5	2.5	15.8*
O=C(/C=C/c1ccco1)Nc1ccc2c(c1)OCO2	2.4	1.7	1.6	0.0	nt	nt	nt
Nn1cnnc1N/N=C\c1ccc(-c2ccccc2[N+](=O)[O-])o1	10.3	-3.0	11.1	38.5*	2.4	-8.5	1.2
CCOCCCNC(=S)N1CCN(c2nc(-c3ccc(F)cc3)cs2)CC1	-0.8	-5.3	-2.2	3.3	nt	nt	nt
O=C(C(O)c1ccc(Br)cc1)N1CCC(Nc2ccc3[nH]ncc3c2)CC1 (configuration not stated)	6.3	-2.9	-5.5	17.1*	4.9	-24.8	1.2
Cc1ccc(/C=N/N=C2\SCC(=O)N2CC2CC2)cc1	3.3	-3.3	0.0	-3.3	nt	nt	nt
CC(=O)Nc1ccc(N/C=C/C(=O)c2ccco2)cc1	nt	0.2	-1.4	-0.1	nt	nt	nt
Cc1ccc2c(c1)c(=O)c1c3n2CCN(C(=O)CCl)C3CC1 (configuration not stated)	nt	-8.6	-4.5	14.2*	15.0*	-53.6	48.6*
Cc1cc(C)c(-c2cc(NC(=O)COC(=O)c3ccc(C#N)cc3)n(-c3ccccc3)n2)cc1C	-4.3	-3.8	15.1	-2.5	nt	nt	nt
COc1ccc(S(=O)(=O)N[C@@H]2CC[C@H](CC(=O)N3CCN(c4ccccc4)CC3)O[C@@H]2CO)cc1	-0.6	nt	nt	nt	nt	nt	nt
Cc1cc2c(NC(=O)Nc3ccc(C(F)(F)F)cc3)cccc2nn1	53.8*	-8.4	4.1	29.9*	7.8	-27.9	6.0
O=[N+]([O-])c1ccccc1N=Nc1ccc(O)cc1O	7.3	-5.4	-2.0	-3.8	nt	nt	nt
Cc1c(CC(=O)NCC(=O)O)c(=O)oc2cc3oc4c(c3cc12)CCCC4	24.2	-2.2	-2.8	-1.0	nt	nt	nt
C[C@@H]1CCCCO[C@@H](CN(C)C(=O)Nc2ccc3c(c2)OCO3)[C@@H](C)CN([C@@H](C)CO)C(=O)c2cc(NC(=O)Nc3ccc4c(c3)OCO4)ccc2O1	2.3	nt	nt	nt	nt	nt	nt
CC(C)Oc1ccc(CN=C(N)N=C(N)N)cc1Cl	-0.5	5.4	-0.7	-1.5	nt	nt	nt
Cc1cnc(C)c(N(C)NC(=S)Nc2ccccc2)n1	0.9	2.8	0.6	16.5*	0.5	-1.9	-6.8
CC(C)NC(=O)N(C)C[C@H]1OCCCC[C@H](C)Oc2ccc(NS(=O)(=O)c3cn(C)cn3)cc2C(=O)N([C@H](C)CO)C[C@@H]1C	3.6	nt	nt	nt	nt	nt	nt
Cc1cccc(C)c1OCc1cn(CC(=O)c2ccc(O)cc2)nn1	9.6	9.0	18.9	9.1	nt	nt	nt
Cc1ccc(S(=O)(=O)NC2=NCN(CCN3CCOCC3)CN2)cc1	nt	-0.2	0.3	22.4*	-0.7	3.7	-1.2
CO[C@H]1CN(C)C(=O)c2ccc(NC(=O)C3CC3)cc2OC[C@H](C)N(CC2CC2)C[C@@H]1C	1.5	nt	nt	nt	nt	nt	nt
SMILES	CASP6 VEID inh	MBD2 inh	UHRF1 MBD2 ctr	LEDGF integ inh	IN multimer up	TR-FRET interf	LEDGF integ conf
O=C(Nc1cc(F)ccc1F)N1C[C@H]2[C@@H](c3ccccc31)[C@@H](CO)N2Cc1ccncc1	-2.6	nt	nt	nt	nt	nt	nt
O=S(=O)(c1ccccc1F)N1CC[C@H]2[C@H](CO)Nc3ccc(-c4ccccc4F)cc3[C@H]21	0.0	nt	nt	nt	nt	nt	nt
Cc1cc2nc(-c3ccco3)c(CC(C)(C)C)n2c(C)c1Br	9.8	-3.1	10.2	6.2	nt	nt	nt
CC1=NN(c2ccccc2)C(=O)C1C=Nc1ccc(N(C)C)cc1 (configuration not stated)	4.4	11.0	31.9*	59.9*	5.6	-28.1	9.1
COc1cccc(-c2nn(-c3ccccc3)cc2CO)c1	nt	-6.1	-1.8	1.0	nt	nt	nt
CN(C)c1ccc(N/C=C/C(=O)c2ccco2)cc1	nt	-4.2	6.2	38.2*	11.3*	-40.5	7.0
CC(C(=O)N(C)C1CCS(=O)(=O)C1)N1C(=O)/C(=C/c2ccco2)SC1=S (configuration not stated)	45.1*	-2.0	12.9	29.7*	1.6	-8.2	15.0*
Cc1ccc(Nc2ccc(N)cc2S(=O)(=O)O)cc1	62.4*	-0.8	3.4	19.3*	10.1*	-36.0	2.2
C[C@@H]1CN([C@@H](C)CO)C(=O)c2cccc(NC(=O)C3CC3)c2O[C@@H]1CN(C)Cc1ccc2c(c1)OCO2	-1.0	nt	nt	nt	nt	nt	nt
COC(=O)CSc1nnc(NC(=O)c2ccc3c(c2)OCO3)s1	-4.2	-5.1	-0.1	25.4*	0.2	-0.8	-13.4
O=C(N/N=C/c1ccc2ncccc2c1)c1cc(-c2cccs2)nc2ccccc12	-2.0	-1.5	1.2	22.6*	0.1	-0.5	-2.0
COc1ccc(CCNC(=O)Cc2cccs2)cc1OC	0.7	-3.8	0.8	22.0*	0.6	-3.1	4.2
CS(=O)(=O)Nc1ccc2c(c1)[C@H]1C[C@@H](CC(=O)NCc3ccncc3)O[C@H](CO)[C@H]1O2	2.9	nt	nt	nt	nt	nt	nt
C[C@H](CO)N1C[C@H](C)[C@@H](CN(C)C(=O)Cc2ccccn2)Oc2ncc(C#CC3CC3)cc2C1=O	0.7	nt	nt	nt	nt	nt	nt
Oc1cccc(/C=N/NC(=S)Nc2cccnc2)c1O	nt	4.6	-7.8	33.4*	21.1*	-106.0	29.8*
Cc1ccc(NC(=O)CSc2nnc(-c3ccco3)c(-c3ccco3)n2)cc1	nt	-0.2	7.9	24.9*	2.4	-12.2	28.4*
O=C(CCCOc1ccc(Cl)cc1Cl)NCCCn1ccnc1	-4.9	0.7	0.5	26.8*	0.2	-0.9	1.8
O=C1C[C@@H](O)[C@H](O)c2cccc(O)c21	nt	-6.1	-6.6	17.9*	-0.9	4.8	9.3
O=S(=O)(Nc1ccc(Cl)cc1NS(=O)(=O)c1ccccc1)c1ccccc1	29.1	-6.7	-0.6	10.2	nt	nt	nt
O=c1cc(-c2ccc(O)c(O)c2)oc2c1ccc1ccccc12	10.8	10.3	-1.4	51.0*	1.5	-7.6	68.2*
O=C(CN1C(=O)NC2(CCCCC2)C1=O)Nc1cccc(S(=O)(=O)N2CCCC2)c1	5.4	-9.4	0.4	5.1	nt	nt	nt
C[C@@H]1CCCCO[C@@H](CN(C)Cc2ccncc2)[C@@H](C)CN([C@H](C)CO)C(=O)c2cc(NC(=O)Nc3ccccc3)ccc2O1	-1.7	nt	nt	nt	nt	nt	nt
